Records with an inconclusive call do not appear. Where a call stands in place of a potency, no number is given. Activity calls are given as the source filed them. Calls come from the whole dose curve.

One assay is described as follows: qHTS assay to identify small molecule agonists of the AP-1 signaling pathway - cell viability counter screen (AID 1159525). Note: nearly all actives have a fitted effect of over 55% in size. To be noted: ME-180 AP-1-bla cells viability, ATP luminescence, 5 h; series mostly up to 76.8 µM. A digest of the protocol: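 AP-1-bla ME-180 cells in Opti-MEM with 0.5% dialyzed FBS, compound exposure 5 h at 37 C in 15-point titration. Viability read in the same wells as ATP content by CellTiter-Glo luminescence, normalised to tetra-n-octylammonium bromide and DMSO controls.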
(In qHTS, concentration-response curves come from the screen itself.)
Regarding `CCc1cccc(CC)c1N(COC)C(=O)CS(=O)(=O)O`, the Potency result was “inactive”.

Take `CCCCCCS`: the Potency entry is “inactive”.

For the compound `Cc1cc(=O)[nH]c(=O)[nH]1`, the Potency result is “inactive”.

In the case of `CCc1cccc(CC)c1NC(=O)C(=O)O`, the Potency entry is “inactive”.

On to `CCC(C)c1ccccc1` (configuration not stated), for which the Potency result is “inactive”.

`CC(=O)c1ccccc1N`: the Potency result is “inactive”.

For `CC1(C)COCN1`, the Potency entry was “inactive”.

Take `CC(C)=CCCC(C)CCOC(=O)C(C)C` (configuration not stated): the Potency entry is “inactive”.

Consider `Clc1cc(Cl)c(-c2c(Cl)c(Cl)cc(Cl)c2Cl)cc1Cl`, for which the Potency result is “inactive”.

For the compound `O=c1cccc[nH]1`, the Potency entry is “inactive”.

On to `CCCCCCCOC(=O)c1ccccc1C(=O)OCCCCCCC`, for which the Potency entry is “inactive”.

`CC(C)C(=O)OCc1ccccc1`: the Potency result was “inactive”.

`C=CC(=C)CC/C=C(\C)CCC=C(C)C`: the viability change, negative = cytotoxic is 2.62% [at 15.8 µM] (inactive).

As for `CCc1c(Br)c(Br)c(Br)c(Br)c1Br`, the Potency entry is “inactive”.

With `CCCCCCCCC(C)=O`, the Potency result was “inactive”.

As to `CN(C)CCN1CCOCC1`, the Potency entry was “inactive”.

Consider `CCc1ccc(C)nc1`, for which the Potency result is “inactive”.

Consider `CCCCCCCC(C)=O`, for which the Potency result was “inactive”.

For the compound `CC(C)=CCCC(C)O` (configuration not stated), the Potency entry was “inactive”.

With `COc1ccc(C#N)cc1`, the Potency result is “inactive”.

On to `CCOC(=O)CC(C)O` (configuration not stated), for which the Potency entry was “inactive”.

For `CO[Si](CCC1CCC2OC2C1)(OC)OC` (configuration not stated), the Potency result was “inactive”.

As for `c1cc[nH]c1`, the Potency result was “inactive”.

Take `O=S(=O)(O)c1cc(S(=O)(=O)O)c2ccc3c(S(=O)(=O)O)cc(S(=O)(=O)O)c4ccc1c2c43`: the viability change, negative = cytotoxic is -1.68% [at 15.8 µM] (inactive).

Turning to `OCCCS`, the Potency result is “inactive”.

In the case of `C=CC(C)C#N` (configuration not stated), the Potency entry was “inactive”.

Take `C=CC(=O)OCCN(CC)CC`: the Potency entry was “inactive”.

Take `COc1cccc(OC)c1O`: the Potency entry was “inactive”.

For `CS(C)(=O)=O`, the Potency result was “inactive”.

Turning to `OCCN1CN(CCO)CN(CCO)C1`, the Potency result was “inactive”.

Consider `C/C=C/CO`, for which the Potency entry is “inactive”.

A short description of the next assay: qHTS assay to identify small molecule agonists of the AP-1 signaling pathway (AID 1159526). The note with it: ME-180 (cervical carcinoma) AP-1-bla reporter, beta-lactamase FRET ratio, 5 h; series mostly up to 76.8 µM.
Turning to `CCc1cccc(CC)c1N(COC)C(=O)CS(=O)(=O)O`, the Potency entry is “inactive”.

For the compound `CCCCCCS`, the Potency result is “inactive”.

In the case of `Cc1cc(=O)[nH]c(=O)[nH]1`, the Potency result was “inactive”.

As for `CCc1cccc(CC)c1NC(=O)C(=O)O`, the Potency result was “inactive”.

On to `CCC(C)c1ccccc1` (configuration not stated), for which the Potency result was “inactive”.

Take `CC(=O)c1ccccc1N`: the Potency result was “inactive”.

Take `CC1(C)COCN1`: the Potency result was “inactive”.

On to `CC(C)=CCCC(C)CCOC(=O)C(C)C` (configuration not stated), for which the Potency entry was “inactive”.

Regarding `Clc1cc(Cl)c(-c2c(Cl)c(Cl)cc(Cl)c2Cl)cc1Cl`, the Potency result is “inactive”.

As for `O=c1cccc[nH]1`, the Potency result was “inactive”.

Turning to `CCCCCCCOC(=O)c1ccccc1C(=O)OCCCCCCC`, the Potency result is “inactive”.

As for `CC(C)C(=O)OCc1ccccc1`, the Potency entry was “inactive”.

`C=CC(=C)CC/C=C(\C)CCC=C(C)C`: the activation is -1.16% [at 15.8 µM] (inactive).

For `CCc1c(Br)c(Br)c(Br)c(Br)c1Br`, the Potency entry is “inactive”.

For `CCCCCCCCC(C)=O`, the Potency result was “inactive”.

Take `CN(C)CCN1CCOCC1`: the Potency result was “inactive”.

Take `CCc1ccc(C)nc1`: the Potency result is “inactive”.

For the compound `CCCCCCCC(C)=O`, the Potency entry was “inactive”.

As for `CC(C)=CCCC(C)O` (configuration not stated), the Potency result was “inactive”.

For the compound `COc1ccc(C#N)cc1`, the Potency result is “inactive”.

Consider `CCOC(=O)CC(C)O` (configuration not stated), for which the Potency result was “inactive”.

On to `CO[Si](CCC1CCC2OC2C1)(OC)OC` (configuration not stated), for which the Potency result is “inactive”.

Take `c1cc[nH]c1`: the Potency entry is “inactive”.

Take `O=S(=O)(O)c1cc(S(=O)(=O)O)c2ccc3c(S(=O)(=O)O)cc(S(=O)(=O)O)c4ccc1c2c43`: the activation is -3.16% [at 15.8 µM] (inactive).

With `OCCCS`, the Potency entry is “inactive”.

In the case of `C=CC(C)C#N` (configuration not stated), the Potency result is “inactive”.

For the compound `C=CC(=O)OCCN(CC)CC`, the Potency entry is “inactive”.

Take `COc1cccc(OC)c1O`: the Potency entry was “inactive”.

In the case of `CS(C)(=O)=O`, the Potency result was “inactive”.

As for `OCCN1CN(CCO)CN(CCO)C1`, the Potency result was “inactive”.

For the compound `C/C=C/CO`, the Potency result is “inactive”.

The record behind these values is PubChem BioAssay (Tox21).
